Measured values as given in PubChem BioAssay AID588458 (Sanford-Burnham Center for Chemical Genomics, 2011).
Screen size: about 360,000 compounds; about 3,000 (0.83%) were called active. No stated cut-off is given here; in the data, active means inhibition above about 50%; inactive means the rest. Shown is part of a subset that was picked to be rich in actives.

What follows are molecules tested against DNA (cytosine-5)-methyltransferase 1 (Homo sapiens) (UniProt P26358) (assay: human DNMT1 methyltransferase inhibitors, primary screen, biochemical, molecular beacon, fluorescence, HinP1I cleavage, uHTS (AID 588458)). Conditions: at 10 µM, stronger effect = higher value.
Sequence of DNA (cytosine-5)-methyltransferase 1 (Homo sapiens) (P26358 504-1616 limits assumed): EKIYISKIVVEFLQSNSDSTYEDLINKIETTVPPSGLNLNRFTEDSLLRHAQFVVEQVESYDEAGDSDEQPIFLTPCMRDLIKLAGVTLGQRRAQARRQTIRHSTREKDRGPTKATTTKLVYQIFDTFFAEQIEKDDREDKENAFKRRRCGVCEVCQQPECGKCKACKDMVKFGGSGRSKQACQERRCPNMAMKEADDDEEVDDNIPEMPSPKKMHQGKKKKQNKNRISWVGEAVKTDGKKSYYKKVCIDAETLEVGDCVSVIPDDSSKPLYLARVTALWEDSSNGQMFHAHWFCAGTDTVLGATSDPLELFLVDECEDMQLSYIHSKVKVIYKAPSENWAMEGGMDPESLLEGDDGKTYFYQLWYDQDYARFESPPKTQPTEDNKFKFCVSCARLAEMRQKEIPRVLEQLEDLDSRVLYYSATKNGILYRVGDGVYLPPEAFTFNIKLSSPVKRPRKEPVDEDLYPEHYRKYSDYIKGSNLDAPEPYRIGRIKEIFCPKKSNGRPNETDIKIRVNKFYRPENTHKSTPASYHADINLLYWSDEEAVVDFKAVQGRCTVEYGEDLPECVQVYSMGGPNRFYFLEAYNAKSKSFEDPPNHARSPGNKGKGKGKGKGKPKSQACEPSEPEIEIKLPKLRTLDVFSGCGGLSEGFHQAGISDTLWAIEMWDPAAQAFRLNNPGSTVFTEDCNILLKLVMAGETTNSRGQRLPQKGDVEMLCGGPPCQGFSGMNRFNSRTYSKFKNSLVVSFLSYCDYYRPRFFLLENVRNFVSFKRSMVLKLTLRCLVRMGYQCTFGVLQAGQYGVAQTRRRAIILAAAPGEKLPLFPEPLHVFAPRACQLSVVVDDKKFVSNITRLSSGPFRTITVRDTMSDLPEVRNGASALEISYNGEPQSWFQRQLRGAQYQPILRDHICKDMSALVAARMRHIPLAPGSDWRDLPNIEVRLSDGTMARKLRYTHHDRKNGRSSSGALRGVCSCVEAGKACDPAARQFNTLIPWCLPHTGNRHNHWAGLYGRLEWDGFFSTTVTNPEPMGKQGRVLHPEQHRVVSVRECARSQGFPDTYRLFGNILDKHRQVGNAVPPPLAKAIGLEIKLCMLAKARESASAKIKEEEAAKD

SMILES | inhibition (reported as % activation of signal)
O=c1cc(CN2CCCCCCC2)c2c(ccc3ccccc32)o1 | -0.34% (inactive)
O=C(O)c1cc(S(=O)(=O)N2CCCCCC2)c(Cl)cc1Cl | 0.43% (inactive)
CC(C(=O)Nc1ccc(O)c(C(=O)O)c1)N1C(=O)/C(=C/c2cccs2)SC1=S (stereo not given) | -9.71% (inactive)
O=C(COc1ccc([N+](=O)[O-])cc1)Nc1cccc(C(=O)Nc2ccccc2C(=O)O)c1 | -0.08% (inactive)
O=c1[nH]c(/C=C/c2cccc(Br)c2)nc2ccccc12 | 53% (active)
O=C(CCc1nnc2ccc(NCc3ccco3)nn12)Nc1cc(F)ccc1F | 29.7% (inactive)
COc1cccc(-n2c(N)cc(=O)nc2SCC(=O)Nc2cc(C)on2)c1 | 0.03% (inactive)
Cn1cnc(C(F)(F)F)c1-c1ccc([N+](=O)[O-])cc1 | 3.01% (inactive)
N/C(=N\S(=O)(=O)c1cc(C(F)(F)F)cc(C(F)(F)F)c1)c1cccs1 | 3.6% (inactive)
COc1ccccc1C(CNC(=O)c1cccc(NS(=O)(=O)c2ccc(Br)cc2)c1)N(C)C (stereo not given) | 2.12% (inactive)
CC(Oc1ccccc1)C(=O)Nc1oc(-c2ccco2)c(-c2ccco2)c1C#N (stereo not given) | 63.1% (active)
CC(=O)Nc1ccc(Nc2c3ccccc3nc3ccccc23)cc1 | 57.2% (active)
CCc1nnc(NC(=O)c2ccco2)s1 | 4.22% (inactive)
CCc1ccccc1NC(=O)CN(C)C(=O)c1cc(C2CC2)nn1-c1ccccc1 | -2.35% (inactive)
CCCc1nc(-c2cc3cc(C)ccc3[nH]c2=O)no1 | -2.69% (inactive)
CCN(CC(=O)NCC(=O)Nc1cccc(C)c1C)Cc1ccccc1 | 0.32% (inactive)
COC(=O)CCCCC1=CCC2C(=O)C=C(O)C2C1 (stereo not given) | 92.7% (active)
C#Cc1ccc(NC(=O)C2(C)CCN2C(=O)Cc2ccc(-c3ccccc3)cc2)cc1 (stereo not given) | -17.3% (inactive)
CCCNC(=O)C(=O)Nc1cc2c3c(c1)CCC(=O)N3CCC2 | -0.17% (inactive)
COCCNC(=O)CSc1nc(N)c(NC(=O)c2ccco2)c(=O)[nH]1 | 4.39% (inactive)
COc1cccc(CC(=O)N2CCCC(CCC(=O)N3CCN(c4ccccn4)CC3)C2)c1 (stereo not given) | -0.42% (inactive)
CC(C)Nc1nnc(SCC(=O)c2c[nH]c3ccccc23)s1 | -9.78% (inactive)
Cc1nnc(N/N=C/c2cccs2)[nH]c1=O | 56% (active)
O=C(COc1cccc2c1CCNC2=O)NC1CCCCC1 | 0.71% (inactive)
Cc1cc(C)c(C(=O)CSc2nc(C)cc(=O)[nH]2)c(C)c1 | -2.03% (inactive)
